Activity calls are given as the source filed them.

A short description of experiment [1]: optical density shifts of acrAB sulA E. coli – strain DRC41, OD650, 48 h, E. coli filamentation inducer project, primary screen (AID 1152).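 Further: E. coli MC1000 strain DRC41 lacking acrAB efflux pump and sulA.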 To be noted: higher = more signal, called active from +8 up or from −8 down.
Experiment [2] is described as follows: probe aLefty1 binding on compound microarray – biochemical, small-molecule microarray, 635/667 nm fluorescence, primary screen (AID 1153).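 Further: score merges spot fluorescence with signal-to-noise ratio from the scanned slide images.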 To be noted: higher = more signal.
The nature of experiment [3]: plasmodial surface anion channel blockers, osmotic lysis – cell-based, P. falciparum Indochina, OD700, 1 h, primary screen (AID 1154). To be noted: P. falciparum Indochina infected RBC osmotic lysis, higher = more signal, called active from +8 up or from −8 down.
Experiment [4] is described as follows: plasmodial surface anion channel blockers, osmotic lysis – cell-based, P. falciparum Indochina, OD700, 2 h, primary screen (AID 1155).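 Further: lysis reports solute entry through the parasite surface anion channel PSAC.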 To be noted: P. falciparum Indochina infected erythrocytes, higher = more signal, called active from +8 up or from −8 down.
Experiment [5] can be described thus: changes in parasitized red cell lysis, either direction – P. falciparum Indochina, OD700, 3 h, PSAC antagonist project, primary screen (AID 1156). To be noted: P. falciparum-infected erythrocytes, osmotic lysis, higher = more signal, called active from +8 up or from −8 down.
Experiment [6] is described as follows: plasmodial surface anion channel blockers, osmotic lysis – cell-based, P. falciparum Indochina, OD700, 18 h, primary screen (AID 1157). To be noted: P. falciparum Indochina infected erythrocytes, osmotic lysis OD700, 18 h; higher = more signal, called active from +8 up or from −8 down.
Experiment [7] can be described thus: S6 kinase pathway phospho-S6 level changes – cell-based, A549, cytoblot, luminescence, serum-stimulated, primary screen (AID 1158).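 Further: serum-stimulated A549 lung adenocarcinoma cells; signal is phosphorylated S6 detected by cytoblot immunostaining with HRP secondary.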 To be noted: 5 h, higher = more signal.
In experiment [8] the target is NADPH oxidase 2 (Homo sapiens) (UniProt P04839). Kind of experiment: compounds shifting NOX2 Amplex Red fluorescence – cell-based, HEK293-NOX2, PMA-stimulated, NOX inhibitor project, primary screen (AID 1159). Further: test concentration not given here. To be noted: 45 min, higher = more signal, called active from +8 up or from −8 down.
Sequence of NADPH oxidase 2 (Homo sapiens) (P04839 whole entry, looked up): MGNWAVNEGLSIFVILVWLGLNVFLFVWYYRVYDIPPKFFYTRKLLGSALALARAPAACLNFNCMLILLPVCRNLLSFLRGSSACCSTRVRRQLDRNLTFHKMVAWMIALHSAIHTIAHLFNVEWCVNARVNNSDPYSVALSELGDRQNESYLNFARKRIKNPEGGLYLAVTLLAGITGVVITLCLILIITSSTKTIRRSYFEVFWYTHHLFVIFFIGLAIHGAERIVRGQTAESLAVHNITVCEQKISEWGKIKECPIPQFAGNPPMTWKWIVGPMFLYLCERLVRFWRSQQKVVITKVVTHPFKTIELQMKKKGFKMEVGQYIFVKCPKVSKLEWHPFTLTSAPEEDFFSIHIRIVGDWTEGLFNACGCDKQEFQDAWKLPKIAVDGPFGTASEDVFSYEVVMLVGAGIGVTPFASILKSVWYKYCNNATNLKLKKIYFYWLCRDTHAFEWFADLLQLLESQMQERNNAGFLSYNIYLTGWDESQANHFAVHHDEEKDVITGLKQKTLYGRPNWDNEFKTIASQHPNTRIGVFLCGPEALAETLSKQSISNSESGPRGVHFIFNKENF
The target in experiment [9] is NADPH oxidase 4 (Homo sapiens) (UniProt Q9NPH5). Nature of the experiment: compounds shifting NOX4 Amplex Red fluorescence – cell-based, HEK293-NOX4, tetracycline-induced, NOX inhibitor project, primary screen (AID 1160). To be noted: HEK293-NOX4, Amplex Red H2O2 fluorescence, 45 min; higher = more signal, called active from +8 up or from −8 down.
Sequence of NADPH oxidase 4 (Homo sapiens) (Q9NPH5 whole entry, looked up): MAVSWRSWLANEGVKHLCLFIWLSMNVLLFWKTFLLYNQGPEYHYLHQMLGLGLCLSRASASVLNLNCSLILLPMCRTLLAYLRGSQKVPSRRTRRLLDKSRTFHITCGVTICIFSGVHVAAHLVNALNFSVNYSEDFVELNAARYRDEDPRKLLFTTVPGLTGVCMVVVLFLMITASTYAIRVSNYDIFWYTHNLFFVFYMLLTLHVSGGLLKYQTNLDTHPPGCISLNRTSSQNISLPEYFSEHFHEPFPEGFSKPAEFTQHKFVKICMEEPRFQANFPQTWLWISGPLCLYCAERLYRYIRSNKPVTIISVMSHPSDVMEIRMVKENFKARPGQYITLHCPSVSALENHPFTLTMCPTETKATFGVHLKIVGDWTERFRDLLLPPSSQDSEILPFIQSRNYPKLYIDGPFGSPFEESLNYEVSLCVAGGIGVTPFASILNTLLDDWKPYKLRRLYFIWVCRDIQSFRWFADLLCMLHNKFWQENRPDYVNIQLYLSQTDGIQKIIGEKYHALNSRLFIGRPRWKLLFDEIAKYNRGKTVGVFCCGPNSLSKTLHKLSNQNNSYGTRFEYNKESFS
Experiment [10] has as its target NADPH oxidase 5 (Homo sapiens) (UniProt Q96PH1). Kind of experiment: compounds shifting NOX5 Amplex Red fluorescence – cell-based, HEK293-NOX5, NOX inhibitor project, primary screen (AID 1161). To be noted: HEK293-NOX5, ionomycin, 45 min, higher = more signal.
Experiment [11] can be described thus: compound effects on lung adenocarcinoma cell viability – A549, calcein-AM fluorescence, 48 h, basal, profiling panel (AID 1162). Further: test concentration not given here. To be noted: higher = more signal.
Experiment [12] in a line: compound effects on differentiated 3T3-L1 adipocyte viability – cell-based, 3T3-L1 adipocytes, calcein-AM fluorescence, 48 h, basal, profiling panel (AID 1163). Further: test concentration not given here. To be noted: 3T3-L1 adipocytes viability, higher = more signal.
Experiment [13] can be described thus: compound effects on hepatocellular carcinoma cell viability – HepG2, calcein-AM fluorescence, 48 h, basal, profiling panel (AID 1164). Further: test concentration not given here. To be noted: higher = more signal.
Experiment [14] can be described thus: compound effects on multiple myeloma cell viability – MM1S, calcein-AM fluorescence, 48 h, basal, profiling panel (AID 1165).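 Further: viability of MM1S multiple myeloma cells under basal unstimulated conditions; test concentration not given here.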 To be noted: higher = more signal.
The nature of experiment [15]: calcein-AM signal in unstimulated myeloma cells – cell-based, calcein-AM fluorescence, 48 h, PK04 Diversity Set, profiling panel (AID 1166).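 Further: cells grown under basal conditions without added stimulus; test concentration not given here.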 To be noted: RPMI8226 myeloma viability, higher = more signal.
Experiment [16] can be described thus: JC-1 mitochondrial signal, unstimulated HepG2 cells – cell-based, JC-1 fluorescence, 24 h, 100 nL compound, profiling panel (AID 1167). Further: test concentration not given here. To be noted: HepG2 mitochondrial potential, higher = more signal.
Experiment [17] in a line: JC-1 mitochondrial signal, unstimulated adipocytes – cell-based, JC-1 fluorescence, 3T3-L1 adipocytes, 24 h, 100 nL compound, profiling panel (AID 1168). Further: test concentration not given here. To be noted: JC-1 mitochondrial fluorescence, higher = more signal, called active from +8 up or from −8 down.
The nature of experiment [18]: JC-1 mitochondrial signal, unstimulated myeloma cells – cell-based, JC-1 fluorescence, RPMI8226, 24 h, 100 nL compound, profiling panel (AID 1169). Further: test concentration not given here. To be noted: JC-1 mitochondrial potential fluorescence, higher = more signal.
A short description of experiment [19]: JC-1 mitochondrial signal, unstimulated MM1S myeloma – cell-based, JC-1 fluorescence, 24 h, 100 nL compound, profiling panel (AID 1170). Further: test concentration not given here. To be noted: MM1S mitochondrial potential, higher = more signal.
Experiment [20] can be described thus: resazurin metabolic signal in A549 cells – cell-based, resazurin fluorescence, 24 h, PK04 Diversity Set, profiling panel (AID 1171). Further: test concentration not given here. To be noted: A549 viability, higher = more signal, called active from +8 up or from −8 down. For orientation: Resazurin is reduced to fluorescent resorufin, in cell work by metabolically active cells.

Sequence of NADPH oxidase 5 (Homo sapiens) (Q96PH1 whole entry, looked up): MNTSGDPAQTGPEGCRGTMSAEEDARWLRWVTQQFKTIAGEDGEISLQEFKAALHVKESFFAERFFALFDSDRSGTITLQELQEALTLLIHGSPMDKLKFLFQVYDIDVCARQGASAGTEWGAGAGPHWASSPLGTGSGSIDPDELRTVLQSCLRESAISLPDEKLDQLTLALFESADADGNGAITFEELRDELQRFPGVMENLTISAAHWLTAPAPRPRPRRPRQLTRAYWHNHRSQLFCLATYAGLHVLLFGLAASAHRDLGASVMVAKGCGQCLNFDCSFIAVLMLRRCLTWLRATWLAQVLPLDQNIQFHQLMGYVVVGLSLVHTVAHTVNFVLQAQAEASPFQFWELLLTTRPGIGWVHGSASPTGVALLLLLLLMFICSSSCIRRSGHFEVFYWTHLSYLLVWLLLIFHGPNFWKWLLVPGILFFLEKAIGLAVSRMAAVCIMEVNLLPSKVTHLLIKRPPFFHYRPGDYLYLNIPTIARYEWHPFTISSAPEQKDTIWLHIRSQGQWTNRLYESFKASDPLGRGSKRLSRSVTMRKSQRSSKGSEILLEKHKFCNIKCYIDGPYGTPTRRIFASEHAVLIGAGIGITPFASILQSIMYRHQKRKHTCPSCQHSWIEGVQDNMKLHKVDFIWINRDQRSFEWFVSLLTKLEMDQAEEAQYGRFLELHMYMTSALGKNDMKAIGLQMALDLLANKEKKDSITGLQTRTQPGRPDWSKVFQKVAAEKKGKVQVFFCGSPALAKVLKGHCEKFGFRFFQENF

As to `COCCOC(=O)N1C(=O)[C@@]2(c3cc(C#Cc4ccc(OC)cc4)ccc31)[C@H](C(=O)N1CCCCCCC1)[C@H]1C(=O)O[C@H](c3ccccc3)[C@H](c3ccccc3)N1[C@@H]2c1ccc(O)cc1`, the z-score is 0.785 (inactive) in experiment [1]; 1.04 (inactive) in experiment [3]; -0.134 (inactive) in experiment [4]; -0.318 (inactive) in [5]; -0.518 (inactive) in experiment [6]; 1.27 in experiment [7]. The z-score in experiment [8] was -0.76 (inactive); in experiment [9], -0.951 (inactive); in experiment [10], -1.4; in experiment [11], -0.938; in experiment [12] it was 1.07; in experiment [13], -0.618. For the same molecule, the z-score in [14] is -0.26; in experiment [15] it was -0.943; in [16], -0.73; in experiment [17], 0.88 (inactive); in experiment [18] it was -0.0794; in experiment [19], -0.559. In addition, the z-score in [20] is 0.545 (inactive). For the same molecule, the composite z-score in [2] came to 1.58.

Consider `CCOC(=O)C[C@H]1[C@H](OC(=O)c2ccc(-c3ccccc3)cc2)[C@@H](NC(=O)C2CCCCC2)c2cc(OCCCO)ccc2N1C(=O)c1ccccc1`, for which the z-score in [1] is -0.915 (inactive); in experiment [3] it was 0.479 (inactive); in experiment [4] it was 0.705 (inactive); in experiment [5] it was -0.138 (inactive); in experiment [6] it was 0.505 (inactive); in [7] it was 1.09. Moreover, the z-score is 0.169 (inactive) in [8]; -0.849 (inactive) in experiment [9]; 1.49 in [10]; -0.28 in experiment [11]; 0.557 in experiment [12]; 0.137 in [13]. The z-score in experiment [14] is -0.412; in [15], -0.203; in experiment [16] it was 0.383; in experiment [17], -0.983 (inactive); in experiment [18], 0.115; in experiment [19] it was -0.101. Besides, in experiment [20], the z-score was -1.01 (inactive). In experiment [2], this molecule yielded a composite z-score of -0.263.

Take `O=C(O)[C@H](Cc1ccccc1)n1cc(-c2ccccn2)nn1`: the z-score in experiment [1] was -0.267 (inactive); in experiment [3] it was -0.258 (inactive); in experiment [4] it was -0.431 (inactive); in experiment [5] it was -0.906 (inactive); in experiment [6] it was -0.0561 (inactive); in [7], -0.428. Also, the z-score in experiment [8] is -1.61 (inactive); in experiment [9], -0.653 (inactive); in experiment [10], -1.24; in experiment [11], -0.529; in [12] it was 0.039; in experiment [13] it was -0.129. Moreover, the z-score is 0.228 in experiment [14]; -0.608 in experiment [15]; 0.237 in experiment [16]; 1.56 (inactive) in [17]; -0.166 in experiment [18]; -0.263 in experiment [19]. The z-score in experiment [20] was 0.507 (inactive). In experiment [2], the composite z-score is -0.0969.

On to `COc1cc(CO)cc(I)c1O[C@H]1C=C(C(=O)NCCO)C[C@@H](N(Cc2ccc(F)cc2)C(=O)C2CCCO2)[C@@H]1O` (stereo not given in full), for which the z-score was 3.54 (inactive) in [1]; 1.92 (inactive) in experiment [3]; 0.581 (inactive) in experiment [4]; 1.03 (inactive) in [5]; 0.23 (inactive) in [6]; -0.0981 in [7]. For the same molecule, the z-score was 0.0499 (inactive) in experiment [8]; 0.93 (inactive) in experiment [9]; 0.73 in [10]; 0.656 in experiment [11]; 0.284 in [12]; 0.364 in experiment [13]. The z-score was 0.87 in experiment [14]; 0.577 in [15]; 1.04 in experiment [16]; 0.195 (inactive) in experiment [17]; -0.899 in experiment [18]; 0.578 in experiment [19]. Also, the z-score in experiment [20] was -0.409 (inactive). This molecule registered a composite z-score in [2] of -0.147.

Turning to `COCCOC(=O)N1C(=O)[C@@]2(c3cc(C#CC4=CCCCC4)ccc31)[C@H](C(=O)N1CCN(c3ncccn3)CC1)[C@H]1C(=O)O[C@H](c3ccccc3)[C@H](c3ccccc3)N1[C@@H]2c1ccc(O)cc1`, the z-score in experiment [1] was -0.386 (inactive); in experiment [3], 1.65 (inactive); in experiment [4], 1.5 (inactive); in [5], 0.116 (inactive); in [6], 0.824 (inactive); in [7] it was 1.13. Besides, the z-score is 1.11 (inactive) in [8]; 0.482 (inactive) in experiment [9]; 1.2 in [10]; 0.463 in experiment [11]; 0.218 in [12]; 1.15 in experiment [13]. In addition, the z-score in experiment [14] was 0.269; in [15], -0.802; in [16] it was -1.16; in [17], 0.207 (inactive); in experiment [18] it was -0.31; in experiment [19], -1.3. The z-score in experiment [20] was -0.869 (inactive). Further, the composite z-score in experiment [2] was determined as 0.315.

Values taken from PubChem BioAssay.
